Experimental data from PubChem BioAssay AID1159580 (chemical genetic matrix, 2015).
Screen size: about 5,500 compounds; about 2,000 (36%) were called active. About 18% were inconclusive and are not listed. No stated cut-off is given here; in the data, active means normalized growth mostly below about 0.91 (no sharp cut-off); inconclusive means no clear call, values can overlap the other calls; inactive means mostly above about 0.92. This is one part of the list.

Assay: chemical genetic growth profiling, strain panel (AID 1159580);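 further: tested at 20 µM; growth read once vehicle control cultures reached saturation at 30 °C; 1 = growth at the plate median or of vehicle wells; lower values mean less growth of the strain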
Conditions: growth OD

Measured: normalized growth

COc1ccc(C2CC(=O)c3ccc(OC)cc3O2)cc1 (centres undefined)
inactive: S. cerevisiae deletion strains, locus YKL068W, hits give low values 0.97 | S. cerevisiae deletion strains, locus YKL085W, strain MDH1 (second series), hits give low values 0.982 | S. cerevisiae deletion strains, locus YKL085W, strain MDH1, hits give low values 0.982 | S. cerevisiae deletion strains, locus YKL160W, strain elf1, hits give low values 0.908 | S. cerevisiae deletion strains, locus YKL190W, strain CNB1, hits give low values 0.948 | S. cerevisiae deletion strains, locus YKR026C, strain gcn3, hits give low values 0.931 | S. cerevisiae deletion strains, locus YKR091W, strain srl3, hits give low values 0.968 | S. cerevisiae deletion strains, locus YLL001W, strain dnm1, hits give low values 0.938 | S. cerevisiae deletion strains, locus YLL026W, hits give low values 0.932 | S. cerevisiae deletion strains, locus YLL041C, strain sdh2, hits give low values 0.958 | S. cerevisiae deletion strains, locus YLR027C, strain aat2, hits give low values 0.93 | S. cerevisiae deletion strains, locus YLR039C, strain RIC1, hits give low values 0.811 | S. cerevisiae deletion strains, locus YLR058C, strain SHM2, hits give low values 0.901 | S. cerevisiae deletion strains, locus YLR102C, strain apc9, hits give low values 0.951 | S. cerevisiae deletion strains, locus YLR262C, strain YPT6 (second series), hits give low values 0.912 | S. cerevisiae deletion strains, locus YLR262C, strain YPT6, hits give low values 0.872 | S. cerevisiae deletion strains, locus YLR342W, strain FKS1, hits give low values 0.936 | S. cerevisiae deletion strains, locus YLR357W, strain rsc2, hits give low values 0.902 | S. cerevisiae deletion strains, locus YLR370C, strain arc18, hits give low values 0.947 | S. cerevisiae deletion strains, locus YLR371W, strain rom2, hits give low values 0.938 | S. cerevisiae deletion strains, locus YLR384C, strain iki3, hits give low values 0.952 | S. cerevisiae deletion strains, locus YML016C, strain PPZ1, hits give low values 0.959 | S. cerevisiae deletion strains, locus YML124C, strain tub3, hits give low values 0.952 | S. cerevisiae deletion strains, locus YMR058W, strain fet3, hits give low values 0.932 | S. cerevisiae deletion strains, locus YMR078C, strain ctf18, hits give low values 0.93 | S. cerevisiae deletion strains, locus YMR125W, strain sto1, hits give low values 0.967 | S. cerevisiae deletion strains, locus YMR129W, hits give low values 0.956 | S. cerevisiae deletion strains, locus YMR223W, strain ubp8, hits give low values 0.92 | S. cerevisiae deletion strains, locus YMR231W, strain pep5, hits give low values 0.993 | S. cerevisiae deletion strains, locus YMR307W, strain GAS1, hits give low values 0.649 | S. cerevisiae deletion strains, locus YNL067W, strain RPL9B, hits give low values 0.87 | S. cerevisiae deletion strains, locus YNL128W, strain TEP1, hits give low values 0.9 | S. cerevisiae deletion strains, locus YNL209W, strain ssb2, hits give low values 0.965 | S. cerevisiae deletion strains, locus YNL248C, strain rpa49, hits give low values 0.921 | S. cerevisiae deletion strains, locus YNL250W, strain rad50, hits give low values 0.939 | S. cerevisiae deletion strains, locus YNL271C, strain bni1, hits give low values 0.937 | S. cerevisiae deletion strains, locus YNL298W, strain CLA4, hits give low values 0.934 | S. cerevisiae deletion strains, locus YNL322C, strain KRE1 (second series), hits give low values 0.969 | S. cerevisiae deletion strains, locus YNR049C, strain mso1, hits give low values 0.97 | S. cerevisiae deletion strains, locus YNR052C, strain pop2, hits give low values 0.944 | S. cerevisiae deletion strains, locus YOL012C, strain htz1 0.489 | S. cerevisiae deletion strains, locus YOL147C, strain pex11, hits give low values 0.94 | S. cerevisiae deletion strains, locus YOR001W, strain rrp6, hits give low values 0.917 | S. cerevisiae deletion strains, locus YOR061W, strain CKA2, hits give low values 0.955 | S. cerevisiae deletion strains, locus YOR069W, strain VPS5, hits give low values 0.979 | S. cerevisiae deletion strains, locus YOR070C, strain gyp1, hits give low values 0.934 | S. cerevisiae deletion strains, locus YOR080W, strain dia2, hits give low values 0.957 | S. cerevisiae deletion strains, locus YOR106W, strain vam3, hits give low values 0.887 | S. cerevisiae deletion strains, locus YOR136W, strain idh2, hits give low values 0.954 | S. cerevisiae deletion strains, locus YOR144C, strain elg1, hits give low values 0.938 | S. cerevisiae deletion strains, locus YOR231W, strain MKK1, hits give low values 0.881 | S. cerevisiae deletion strains, locus YOR265W, strain rbl2, hits give low values 0.952 | S. cerevisiae deletion strains, locus YOR316C, strain cot1, hits give low values 0.939 | S. cerevisiae deletion strains, locus YPL106C, strain sse1, hits give low values 0.856 | S. cerevisiae deletion strains, locus YPL240C, strain hsp82, hits give low values 0.951 | S. cerevisiae deletion strains, locus YPL241C, strain CIN2, hits give low values 0.985 | S. cerevisiae deletion strains, locus YPL256C, strain CLN2, hits give low values 0.882 | S. cerevisiae deletion strains, locus YPR119W, strain clb2, hits give low values 0.969 | S. cerevisiae deletion strains, locus YPR141C, strain kar3, hits give low values 0.975
active: S. cerevisiae deletion strains, locus YKR001C, strain vps1, hits give low values 0.876 | S. cerevisiae deletion strains, locus YLR113W, strain HOG1, hits give low values 0.851 | S. cerevisiae deletion strains, locus YLR221C, strain rsa3, hits give low values 0.899 | S. cerevisiae deletion strains, locus YLR258W, strain gsy2, hits give low values 0.91 | S. cerevisiae deletion strains, locus YLR268W, strain sec22, hits give low values 0.832 | S. cerevisiae deletion strains, locus YLR320W, strain mms22, hits give low values 0.742 | S. cerevisiae deletion strains, locus YLR330W, strain CHS5, hits give low values 0.844 | S. cerevisiae deletion strains, locus YLR342W, strain FKS1 (second series), hits give low values 0.705 | S. cerevisiae deletion strains, locus YLR418C, strain cdc73, hits give low values 0.66 | S. cerevisiae deletion strains, locus YML032C, strain rad52, hits give low values 0.889 | S. cerevisiae deletion strains, locus YML120C, strain ndi1, hits give low values 0.869 | S. cerevisiae deletion strains, locus YMR205C, strain PFK2, hits give low values 0.842 | S. cerevisiae deletion strains, locus YMR263W, strain SAP30, hits give low values 0.869 | S. cerevisiae deletion strains, locus YNL071W, strain lat1, hits give low values 0.727 | S. cerevisiae deletion strains, locus YNL153C, strain GIM3, hits give low values 0.847 | S. cerevisiae deletion strains, locus YNL183C, strain NPR1, hits give low values 0.802 | S. cerevisiae deletion strains, locus YNL233W, strain BNI4, hits give low values 0.804 | S. cerevisiae deletion strains, locus YNL307C, strain MCK1, hits give low values 0.668 | S. cerevisiae deletion strains, locus YOL006C, strain TOP1, hits give low values 0.394 | S. cerevisiae deletion strains, locus YOR083W, strain WHI5, hits give low values 0.865 | S. cerevisiae deletion strains, locus YOR184W, strain ser1, hits give low values 0.799 | S. cerevisiae deletion strains, locus YOR270C, strain vph1, hits give low values 0.675 | S. cerevisiae deletion strains, locus YOR290C, strain snf2, hits give low values 0.822 | S. cerevisiae deletion strains, locus YPL051W, strain arl3, hits give low values 0.887 | S. cerevisiae deletion strains, locus YPL055C, strain LGE1, hits give low values 0.754 | S. cerevisiae deletion strains, locus YPL078C, strain atp4, hits give low values 0.888 | S. cerevisiae deletion strains, locus YPR163C, strain tif3, hits give low values 0.797 | S. cerevisiae deletion strains, locus YPR167C, strain met16, hits give low values 0.889 | S. cerevisiae deletion strains, strain wtn01, hits give low values 0.887 | S. cerevisiae strains, strain wild type, hits give low values 0.89
